# Experimental data: PubChem BioAssay AID1963319 (National Center for Advancing Translational Sciences (NCATS), 2024)
# Among all 1,300 compounds or so, about 120 (9.2%) were called active. Not shown: some 35% with an inconclusive outcome. These entries were drawn from the full list. Values without a mark were called inactive. Calls come from the whole dose curve; as a rule, active = well fitted activation curve with a large enough effect; inconclusive = small, poorly fitted or top-dose-only effect; inactive = flat fitted curve, though single readings scatter.
# Target: Luciferin 4-monooxygenase (Photinus pyralis) (UniProt P08659)
# Test: Firefly luciferase (FLuc-C-HiBiT) SDR gain of signal screen - plus ATP;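 note: signal reports ligand binding via conformational change of the enzyme rather than luciferase catalysis; nearly all actives have a fitted effect of over 55% in size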; for activation (gain of signal): % of control where 0% means no effect
# Settings: purified FLuc-C-HiBiT + ATP, HiBiT complementation luminescence; series mostly up to 32.7 µM; activation (gain of signal): at the top concentration
# Text: PI: James Inglese Ph.D. National Center for Advancing Translational Sciences (NCATS), National Institute of Health (NIH), Maryland Discovery and optimization of novel protein-binding ligands underlies many of the methods and applications of biology, drug discovery, clinical diagnostics, and environmental toxicology. Assays for detecting the interaction of, for example, a molecule with a macromolecular target also referred to here as the target of interest (TOI) is dependent on a compatible output technology. Depending on the nature and knowledge surrounding the TOI, whether a receptor, enzyme, regulatory subunit or scaffold, or a sequence-defined nucleic acid folded into a complex tertiary structure, assay strategies can vary widely. Here we exploit ligand-biased changes in the structural dynamics of the target protein to control reporter alpha complementation allowing a non-competitive, non-functional, non-separation measure of ligand-target interaction. […] Using a chemical library of >1,200 compounds enriched for scaffolds known to be associated with the inhibition of firefly luciferase (FLuc) activity (PubChem AIDs 2309) we first illustrate and compare the Structural Dynamics Response (SDR) assay vs. the standard functional FLuc enzyme assay (2). Secondly, we show the specificity and sensitivity of the SDR for the Abelson tyrosine kinase (ABL1) compared to the serine/threonine protein kinase A, using an enriched chemical library of 128 compounds selected, in part, for activity annotated with ABL1 kinase activity using the Pharos database (3). References: (1) A. S. Dixon et al., NanoLuc Complementation Reporter Optimized for Accurate Measurement of Protein Interactions in Cells. ACS Chem Biol 11, 400-408 (2016). […] Chemistry & Biology, 19, 1060 - 1072 (2012). (3) K. J. Kelleher et al., Pharos 2023: an integrated resource for the understudied human proteome. Nucleic Acids Res 51, D1405-D1416 (2023).
# 1. Reagent. Dispense 4 uL FLuc-C-HiBiT enzyme-buffer solution per well at a final enzyme concentration of 10 nM with or without 10 uM ATP into columns 2-48 of white, solid bottom medium bind 1536-well plates (Greiner Bio-One) by BioRaptr 2. Dispense respective buffer without enzyme at 4 uL/well in column 1 of assay plates. 2. Compounds. Library compounds and PTC124 control added at 23 nL per well, transfer by Pin Tool. 3. Incubation. Incubate enzyme and compounds at room temperature for >30 min, protect from light. 4. Reagent. (SDR assay) Add 3 uL/well of Nano-Glo HiBiT reagent (Promega) to assay plates for SDR assay with ATP. 5. Incubation. Incubate enzyme and substrate or detection reagent at room temperature for 5-10 min, protect from light. 6. Detector. HiBiT SDR assay measured using CCD-based camera (ViewLux) with settings as follows: Exposure, 1 sec; Gain, High; Speed, Slow; Binning, 2X. REFERENCES: Inglese J, Shamu CE and Guy RK, Reporting data from high throughput screening of small molecule libraries, Nature Chemical Biology, 2007, 3(8): 438-441. doi.org/10.1038/nchembio0807-438.
# Potency is the fitted concentration of half-maximal effect.
# Sequence of Luciferin 4-monooxygenase (Photinus pyralis) (P08659 whole entry, looked up): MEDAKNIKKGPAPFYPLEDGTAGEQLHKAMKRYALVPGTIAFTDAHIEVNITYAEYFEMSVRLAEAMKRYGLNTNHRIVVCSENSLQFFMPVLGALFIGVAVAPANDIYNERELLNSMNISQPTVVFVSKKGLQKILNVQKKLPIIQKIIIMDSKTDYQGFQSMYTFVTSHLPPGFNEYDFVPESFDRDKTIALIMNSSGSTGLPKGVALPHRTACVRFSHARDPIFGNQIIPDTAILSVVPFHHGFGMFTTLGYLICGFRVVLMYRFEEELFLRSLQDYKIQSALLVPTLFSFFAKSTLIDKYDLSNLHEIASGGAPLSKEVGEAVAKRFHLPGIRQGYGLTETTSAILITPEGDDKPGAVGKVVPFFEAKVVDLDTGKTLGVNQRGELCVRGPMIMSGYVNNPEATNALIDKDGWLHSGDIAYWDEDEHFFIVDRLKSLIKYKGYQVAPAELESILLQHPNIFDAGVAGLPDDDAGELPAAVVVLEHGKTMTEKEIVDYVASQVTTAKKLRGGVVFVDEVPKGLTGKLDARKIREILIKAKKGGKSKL
SMILES,activation (gain of signal),Potency
Cc1ccc(-c2nnc(SCc3ccccc3C)o2)cc1,12%,–
Cc1ccc2cc(CN3CCN(CC(N)=O)CC3)c(-c3cccs3)nc2c1,11.7%,–
CC(=O)Nc1ccc(NC(=O)CCCc2nc(-c3ccc(C(C)(C)C)cc3)no2)cc1,17.7%,–
Cc1nn(-c2ccc(C(C)C)cc2)c(C)c1[C@@H]1C=C[C@@H](NC(=O)CC2(CC(=O)O)CCCC2)C1,12.4%,–
COc1ccccc1OC1(C(=O)O)CCN(c2ncnc3nc[nH]c23)CC1,10.2%,–
CCc1cccc(NC(=O)c2cc(-c3ccccc3)n[nH]2)c1,15.8%,–
Cc1ccc(C(=O)Nc2ccc(-c3nc4ccccc4s3)c(O)c2)cc1,7.6%,–
O=C(CSc1ccc(F)cc1)Nc1ccccc1-c1nc2ccccc2s1,8.51%,–
CC(=O)c1ccc(NC(=O)CSc2nnc(NC(=O)Nc3ccccc3)s2)cc1,12%,–
O=C(/C=C/c1ccccc1)Nc1cc(-c2nc3cc(Cl)ccc3o2)ccc1Cl,9.6%,–
CC(=O)Oc1ccccc1C(=O)Nc1ccc(-c2nc3ccc(C)cc3s2)cc1,12.8%,–
CC(=O)c1nn(-c2ccc(OC(F)(F)F)cc2)nc1Nc1ccccc1,16.2%,–
C[S+](=O)([O-])CCn1ncc2cc(OCc3cccc(-c4ccccc4)c3)ccc21,11.7% [at 49.3 µM],–
OC1(CN2CCCCC2)CCN(c2nc3ccccc3s2)C1 (centres undefined),13.2%,–
COc1cc(F)ccc1-c1ccc(COc2ccc3c(cnn3CCC(=O)O)c2)cc1,10.6% [at 49.3 µM],–
Cc1cc(C)n(CCC(=O)N2CCC(Cc3noc(C4CC4)n3)C2)n1 (centres undefined),6.83%,–
COc1cccc(-c2nc3ccc(-c4ccc5c(c4)OCO5)cc3o2)c1OC,18.1%,–
CCOC(=O)C1CCN(C(=O)c2cccc3c2CCN3C(=O)Nc2ccccc2)CC1,–,3.13 µM (active)
O=C(COc1ccc(Cl)cc1)Nc1ccc(-c2nc3cc(Cl)ccc3o2)c(O)c1,9.32%,–
COc1ccc(-c2nc3ccccc3s2)cc1NC(=O)COc1ccccc1C,6.09%,–
Cc1nn(-c2ccc(C(C)C)cc2)c(C)c1[C@@H]1C=C[C@@H](NC(=O)Nc2ccccc2)C1,15.3% [at 49.3 µM],–
Cc1ccc(-c2nc(C(=O)N(C)Cc3ccccc3)no2)cc1,14.4%,–

SMILES,activation (gain of signal),Potency
CCNC(=O)C1C(c2cccc(NC(=O)c3ccc(OC)cc3)c2)OC(=O)N1Cc1ccc(C)cc1 (centres undefined),–,3.94 µM (active)
Cc1nn(-c2ccc(C(C)(C)C)cc2)c(C)c1[C@@H]1C=C[C@@H](NC(=O)c2ccco2)C1,9.65% [at 49.3 µM],–
COc1ccc(CC(=O)Nc2ccc(-c3nc4ccccc4s3)c(C)c2)cc1,8.15%,–
OCC1CCCN(c2ncnc3c2cnn3-c2ccccc2)C1 (centres undefined),–,0.785 µM (active)
O=C(Nc1ccccc1)c1nc2c(o1)CCN(Cc1cccc(Cl)c1)CC2,15% [at 49.3 µM],–
OCc1cccc(-c2cc3c(cn2)CN(Cc2ccccc2)CCN3)c1,11.4% [at 49.3 µM],–
Cc1cccc(C(=O)Nc2ccc(-c3nc4ccccc4s3)c(C)c2)c1,15.5%,–
CN1CCN(C[C@@H]2CN(C(=O)CCCc3ccccc3)C[C@@H]2CO)CC1,7.28%,–
OCCN1CCN(c2nc(N3CCCCC3)c3cnn(-c4ccc(Cl)cc4)c3n2)CC1,8.75%,–
Oc1ccc(-c2nc(C3CC3)nc3c2CCN(Cc2cccc(F)c2)CC3)cc1,5.44%,–
Cc1cccc(-c2cccc(NC(=O)C3CCCN(C(=O)CC(F)(F)F)C3)c2)c1 (centres undefined),14.3%,–
Oc1cccc(-c2cc3c(cn2)CN(Cc2cccnc2)CCN3)c1,12.9% [at 49.3 µM],–
Cc1ccc(Nc2c(-c3ccc(N(C)C)cc3)nc3nc[nH]n23)cc1,13.4%,–
Cc1nn(-c2ccc(C(C)C)cc2)c(C)c1[C@@H]1C=C[C@@H](NC(=S)NCC(C)C)C1,11.9% [at 49.3 µM],–
COc1ccc(-c2cc(N3CCCC(NC(=O)c4ccsc4)C3)n[nH]2)cc1 (centres undefined),13.6%,–
COc1ccc(C(=O)Nc2onc3c2CCCC3)cc1,–,3.94 µM (active)
Fc1ccc(Nc2nc(-c3ccccc3F)no2)cc1,17.1%,–
Cc1ccc(Cl)cc1-n1ncc2c(N3CCC(C(N)=O)CC3)ncnc21,7.56%,–
CC(C)C(=O)Nc1cc(-c2nc3ccccc3s2)ccc1Cl,8.2%,–
O=C(NC1CCN(c2cc(-c3ccc(F)cc3)[nH]n2)C1)c1cc2ccccc2[nH]1 (centres undefined),10.8%,–
CNc1nc(C(=O)NCc2ccc3[nH]c(-c4ccc(F)cc4)c(C)c3c2)cs1,8.35%,–
CN1c2cc(C(=O)Nc3ccccc3)ccc2C(=O)N2CCCCCC21 (centres undefined),15.6%,–
